PubChem BioAssay AID504708 (Sanford-Burnham Center for Chemical Genomics, 2011)
The list shows a part of the results. A number with no mark means an inactive call. The source made the active and inactive calls.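 The calls were made as follows: active = inhibition at or below a set negative limit, negative inhibition meaning the enzyme was activated; inactive = the rest.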

molecular target: Hexokinase HKDC1 (Homo sapiens) (UniProt Q2TB90); assay: HKDC1 hexokinase activators, confirmation, biochemical, single concentration (AID 504708); conditions: recombinant HKDC1, G6PDH/diaphorase resazurin fluorescence; at 20 µM; active compounds read low
Sequence (Q2TB90 whole entry, looked up): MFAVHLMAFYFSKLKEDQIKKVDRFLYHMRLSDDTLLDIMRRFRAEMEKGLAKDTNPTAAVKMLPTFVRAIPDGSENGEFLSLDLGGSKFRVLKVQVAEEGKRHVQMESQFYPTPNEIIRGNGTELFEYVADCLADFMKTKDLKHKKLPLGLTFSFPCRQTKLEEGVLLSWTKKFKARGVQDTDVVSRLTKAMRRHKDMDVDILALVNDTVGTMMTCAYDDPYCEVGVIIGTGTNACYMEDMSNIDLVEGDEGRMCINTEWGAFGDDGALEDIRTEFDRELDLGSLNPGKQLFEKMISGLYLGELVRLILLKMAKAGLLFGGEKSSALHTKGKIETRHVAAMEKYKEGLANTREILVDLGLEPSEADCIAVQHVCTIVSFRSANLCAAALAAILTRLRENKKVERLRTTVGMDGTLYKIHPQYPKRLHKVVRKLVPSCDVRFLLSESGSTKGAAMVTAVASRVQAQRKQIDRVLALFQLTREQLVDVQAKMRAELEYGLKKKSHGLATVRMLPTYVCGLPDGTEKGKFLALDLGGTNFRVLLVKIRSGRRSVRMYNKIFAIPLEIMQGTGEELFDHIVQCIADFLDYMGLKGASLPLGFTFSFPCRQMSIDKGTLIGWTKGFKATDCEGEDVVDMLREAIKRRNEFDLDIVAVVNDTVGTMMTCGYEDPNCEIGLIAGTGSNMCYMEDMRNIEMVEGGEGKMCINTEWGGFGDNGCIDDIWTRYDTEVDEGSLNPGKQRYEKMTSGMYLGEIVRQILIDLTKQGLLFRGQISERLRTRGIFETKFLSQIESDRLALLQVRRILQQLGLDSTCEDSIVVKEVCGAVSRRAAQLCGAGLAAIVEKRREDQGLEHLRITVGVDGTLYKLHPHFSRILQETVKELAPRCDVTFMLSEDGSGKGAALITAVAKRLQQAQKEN

Going from COC(=O)c1ccc(NCc2cc(O)ccc2O)cc1 to Cc1ccc(N(Cc2cc(=O)[nH]c3ccccc23)C(=O)CCl)cc1, the inhibition falls from 65.1% to 34.5%.

First: O=C(CSc1n[nH]c(-c2cccnc2)n1)Nc1ccnc2ccccc12
Second: O=C(NC1=CC(=O)c2ccccc2C1=O)c1ccccc1
The inhibition of the first is lower: 46% for the first, 69.9% for the second.

Going from CCOC(=O)CSc1nc2ccc(C)cc2n2cnnc12 to CCOc1cc(/C=N/n2cnnc2)c(Br)cc1O, the inhibition falls from 63.8% to 28.4%.

First: CN1c2ccc(C=O)c3c(C=O)ccc(c23)N(C)C1(C)C
Second: Nc1ccc2nc3c(=O)[nH]c(=S)[nH]c3nc2c1
The inhibition of the first is higher: 61.2% for the first, -3.17% for the second.

Going from COc1ccc(C(CCN(Cc2ccc(OC)c(OC)c2)C(=O)CCl)c2ccccc2)cc1 (stereo unspecified) to CCOC(=O)C1=C(c2ccc(OC)cc2)C(=O)c2ccccc2C1=O, the inhibition rises from 17.4% to 75%.

First: Cc1ccc(Nc2nc(-c3sc(NC(=O)c4ccccc4)nc3C)cs2)cc1
Second: O=C(Nc1ccccc1Cl)/C(Cl)=C(\Cl)S(=O)c1ccccc1 (stereo unspecified)
The inhibition of the first is higher: 12.1% for the first, -5.2% for the second.

First: Cc1cc(C(=O)CCl)c(C)n1CC1COc2ccccc2O1 (stereo unspecified)
Second: Cc1ccc(C(=O)O)cc1-c1ccc(/C=C2\SC(=O)N(CC(=O)Nc3ccc4c(c3)OCO4)C2=O)o1
The inhibition of the first is lower: 11% for the first, 13.9% for the second.

In the case of C[N+](C)(CCCCCC[N+](C)(C)CCCN1C(=O)c2cccc3cccc(c23)C1=O)CCCN1C(=O)c2cccc3cccc(c23)C1=O, the inhibition was -82% (active).
For O=C(CSc1cccc2cccnc12)N/N=C/c1cccnc1, the inhibition was -46.6% (active).
